What was measured:
Test in all cases: DAPPL (digital affinity profiling via proximity ligation, sequencing); 10 mM Tris-HCl pH 7.5, 50 mM NaCl, 1 mM DTT, 4% glycerol, room temperature, 30 min; GST-TFs on glutathione beads, 16-mer random dsDNA library, 0.1% formaldehyde crosslink after washing; high values mean tight binding
Details in all cases: protein: recombinant; tags: N-terminal GST; dsDNA, one strand shown
FLI1 = target: T1, FLI1 (Homo sapiens, UniProt Q01543 1-452)
T1 sequence: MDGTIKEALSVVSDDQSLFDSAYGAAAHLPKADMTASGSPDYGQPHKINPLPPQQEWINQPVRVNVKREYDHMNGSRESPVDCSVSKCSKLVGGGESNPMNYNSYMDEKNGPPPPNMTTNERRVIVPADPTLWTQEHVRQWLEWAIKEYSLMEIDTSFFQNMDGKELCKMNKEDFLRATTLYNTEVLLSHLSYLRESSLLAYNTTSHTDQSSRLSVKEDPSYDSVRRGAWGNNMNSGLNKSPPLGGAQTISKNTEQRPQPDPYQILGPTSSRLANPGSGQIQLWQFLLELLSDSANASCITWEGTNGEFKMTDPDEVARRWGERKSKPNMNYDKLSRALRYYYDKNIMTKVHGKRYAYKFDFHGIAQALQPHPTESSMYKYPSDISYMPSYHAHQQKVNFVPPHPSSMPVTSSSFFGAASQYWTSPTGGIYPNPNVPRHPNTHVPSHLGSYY
Summary of the method: (§1)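 Human transcription factors were made in yeast as GST fusions, captured on glutathione beads and barcoded with DNA. With a tag-only sample included, the pool was incubated with 200 nmole of a random double-stranded 16-mer DNA library in Tris/NaCl/DTT/glycerol buffer at room temperature for 30 min, then crosslinked with 0.1% formaldehyde after washing, ligated by proximity, amplified and sequenced. For binding signal, each hexamer's read frequency for a factor is divided by its frequency for the tag-only sample.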

ELK1 = target: T2, ELK1 (Homo sapiens, UniProt P19419 1-428)
T2 sequence: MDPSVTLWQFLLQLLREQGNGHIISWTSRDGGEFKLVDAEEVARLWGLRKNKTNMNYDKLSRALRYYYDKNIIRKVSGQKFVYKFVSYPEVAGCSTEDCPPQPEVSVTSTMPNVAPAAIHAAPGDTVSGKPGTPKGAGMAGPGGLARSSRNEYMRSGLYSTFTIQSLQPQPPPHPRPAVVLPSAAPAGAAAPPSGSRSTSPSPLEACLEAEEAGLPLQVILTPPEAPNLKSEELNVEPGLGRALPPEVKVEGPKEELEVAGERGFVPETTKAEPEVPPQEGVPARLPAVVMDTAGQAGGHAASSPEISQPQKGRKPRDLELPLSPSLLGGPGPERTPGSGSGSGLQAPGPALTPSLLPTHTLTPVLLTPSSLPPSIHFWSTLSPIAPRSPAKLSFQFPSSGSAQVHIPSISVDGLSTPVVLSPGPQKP
Summary of the method: as §1

GABPA = target: T3, GABPA (Homo sapiens, UniProt Q06546 1-454)
T3 sequence: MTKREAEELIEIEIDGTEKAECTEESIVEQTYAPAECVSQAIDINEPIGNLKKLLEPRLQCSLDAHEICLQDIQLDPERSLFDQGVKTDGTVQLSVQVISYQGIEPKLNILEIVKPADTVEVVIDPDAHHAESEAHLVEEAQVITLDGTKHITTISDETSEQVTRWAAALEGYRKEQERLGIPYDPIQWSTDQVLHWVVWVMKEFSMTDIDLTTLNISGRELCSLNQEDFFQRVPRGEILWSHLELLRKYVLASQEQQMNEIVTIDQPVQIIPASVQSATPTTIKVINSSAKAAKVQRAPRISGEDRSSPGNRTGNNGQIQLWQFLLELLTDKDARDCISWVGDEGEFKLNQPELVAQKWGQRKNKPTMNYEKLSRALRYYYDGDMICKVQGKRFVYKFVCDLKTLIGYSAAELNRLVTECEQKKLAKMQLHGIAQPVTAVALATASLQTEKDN
Summary of the method: as §1

ELF1 = ELF1 (Homo sapiens, UniProt P32519 1-619)
Summary of the method: as §1

EHF = target: T4, EHF (Homo sapiens, UniProt Q9NZC4 1-300)
T4 sequence: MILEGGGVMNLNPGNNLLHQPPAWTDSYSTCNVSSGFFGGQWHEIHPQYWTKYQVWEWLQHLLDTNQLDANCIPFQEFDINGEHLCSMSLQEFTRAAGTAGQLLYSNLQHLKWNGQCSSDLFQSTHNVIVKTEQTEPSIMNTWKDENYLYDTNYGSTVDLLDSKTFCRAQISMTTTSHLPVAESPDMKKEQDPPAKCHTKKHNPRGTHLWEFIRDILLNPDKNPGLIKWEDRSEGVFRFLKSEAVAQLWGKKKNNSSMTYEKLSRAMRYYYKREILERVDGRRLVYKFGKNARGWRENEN
Summary of the method: as §1

SPI1 = SPI1 (Homo sapiens, UniProt P17947 1-270)
Summary of the method: as §1

SPIB = SPIB (Homo sapiens, UniProt Q01892 1-262)
Summary of the method: as §1

FEV = target: T5, FEV (Homo sapiens, UniProt Q99581 1-238)
T5 sequence: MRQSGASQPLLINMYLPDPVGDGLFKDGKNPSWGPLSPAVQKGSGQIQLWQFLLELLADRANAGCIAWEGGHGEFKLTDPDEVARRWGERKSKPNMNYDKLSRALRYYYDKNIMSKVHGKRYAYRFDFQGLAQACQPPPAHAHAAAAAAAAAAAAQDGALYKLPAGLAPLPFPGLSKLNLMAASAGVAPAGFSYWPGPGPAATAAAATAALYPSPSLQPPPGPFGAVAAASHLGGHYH
Summary of the method: as §1

ETV5 = ETV5 (Homo sapiens, UniProt P41161 1-510)
Summary of the method: as §1

SPIC = target: T6, SPIC (Homo sapiens, UniProt Q8N5J4 1-248)
T6 sequence: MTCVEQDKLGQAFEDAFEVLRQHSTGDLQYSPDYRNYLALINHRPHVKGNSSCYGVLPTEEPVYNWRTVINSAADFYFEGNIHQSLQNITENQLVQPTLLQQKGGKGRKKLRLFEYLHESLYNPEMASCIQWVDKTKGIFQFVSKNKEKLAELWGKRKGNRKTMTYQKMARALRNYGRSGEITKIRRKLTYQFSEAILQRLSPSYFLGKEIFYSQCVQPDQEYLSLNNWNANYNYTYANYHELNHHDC
Summary of the method: as §1

ELF4 = ELF4 (Homo sapiens, UniProt Q99607 1-663)
Summary of the method: as §1

ELK4 = target: T7, ELK4 (Homo sapiens, UniProt P28324-2 1-405)
T7 sequence: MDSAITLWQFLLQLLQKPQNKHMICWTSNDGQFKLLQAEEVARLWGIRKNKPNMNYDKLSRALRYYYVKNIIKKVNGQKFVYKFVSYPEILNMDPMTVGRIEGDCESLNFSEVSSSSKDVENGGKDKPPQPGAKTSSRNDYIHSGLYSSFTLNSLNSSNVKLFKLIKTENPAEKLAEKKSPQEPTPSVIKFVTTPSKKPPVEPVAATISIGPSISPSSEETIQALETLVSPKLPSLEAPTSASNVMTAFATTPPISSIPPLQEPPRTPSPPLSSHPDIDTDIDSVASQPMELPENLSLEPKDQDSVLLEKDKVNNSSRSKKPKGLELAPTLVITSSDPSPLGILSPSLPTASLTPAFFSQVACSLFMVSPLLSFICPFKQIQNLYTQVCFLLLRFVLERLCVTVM
Summary of the method: as §1

ETV2 = target: T8, ETV2 (Homo sapiens, UniProt O00321 1-342)
T8 sequence: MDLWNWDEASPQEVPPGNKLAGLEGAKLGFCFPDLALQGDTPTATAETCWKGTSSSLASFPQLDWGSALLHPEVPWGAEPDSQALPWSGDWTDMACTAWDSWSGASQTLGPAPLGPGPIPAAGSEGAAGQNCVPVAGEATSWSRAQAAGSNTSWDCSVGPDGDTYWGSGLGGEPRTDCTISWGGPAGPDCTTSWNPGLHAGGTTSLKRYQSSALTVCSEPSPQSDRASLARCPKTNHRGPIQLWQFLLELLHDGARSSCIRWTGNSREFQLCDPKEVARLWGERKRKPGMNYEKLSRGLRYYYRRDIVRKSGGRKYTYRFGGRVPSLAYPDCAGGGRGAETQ
Summary of the method: as §1

ELF3 = target: T9, ELF3 (Homo sapiens, UniProt P78545 1-371)
T9 sequence: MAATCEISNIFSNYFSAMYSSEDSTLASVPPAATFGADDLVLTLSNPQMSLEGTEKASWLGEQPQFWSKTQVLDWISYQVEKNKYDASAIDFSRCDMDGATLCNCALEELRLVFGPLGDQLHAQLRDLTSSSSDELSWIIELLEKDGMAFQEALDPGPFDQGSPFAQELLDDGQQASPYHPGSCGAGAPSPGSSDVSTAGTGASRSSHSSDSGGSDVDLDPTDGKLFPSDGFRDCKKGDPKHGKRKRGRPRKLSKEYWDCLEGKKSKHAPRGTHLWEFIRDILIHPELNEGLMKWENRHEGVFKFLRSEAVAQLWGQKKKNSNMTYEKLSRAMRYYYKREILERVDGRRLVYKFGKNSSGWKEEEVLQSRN
Summary of the method: as §1

ETV1 = ETV1 (Homo sapiens, UniProt P50549 1-477)
Summary of the method: as §1

ERG = target: T10, ERG (Homo sapiens, UniProt P11308 1-479)
T10 sequence: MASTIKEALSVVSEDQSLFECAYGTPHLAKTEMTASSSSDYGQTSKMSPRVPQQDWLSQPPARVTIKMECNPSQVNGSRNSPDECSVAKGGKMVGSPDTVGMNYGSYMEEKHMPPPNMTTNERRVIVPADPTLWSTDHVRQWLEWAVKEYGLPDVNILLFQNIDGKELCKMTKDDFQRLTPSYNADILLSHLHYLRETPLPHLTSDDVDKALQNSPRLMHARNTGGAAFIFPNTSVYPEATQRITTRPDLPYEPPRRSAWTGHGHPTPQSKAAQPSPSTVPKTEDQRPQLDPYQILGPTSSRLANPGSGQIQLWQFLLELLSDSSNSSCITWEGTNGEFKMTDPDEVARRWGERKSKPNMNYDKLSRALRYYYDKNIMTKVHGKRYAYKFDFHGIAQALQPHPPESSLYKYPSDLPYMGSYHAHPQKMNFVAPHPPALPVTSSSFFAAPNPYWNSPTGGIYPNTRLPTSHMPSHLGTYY
Summary of the method: as §1

ELK3 = target: T11, ELK3 (Homo sapiens, UniProt P41970 1-407)
T11 sequence: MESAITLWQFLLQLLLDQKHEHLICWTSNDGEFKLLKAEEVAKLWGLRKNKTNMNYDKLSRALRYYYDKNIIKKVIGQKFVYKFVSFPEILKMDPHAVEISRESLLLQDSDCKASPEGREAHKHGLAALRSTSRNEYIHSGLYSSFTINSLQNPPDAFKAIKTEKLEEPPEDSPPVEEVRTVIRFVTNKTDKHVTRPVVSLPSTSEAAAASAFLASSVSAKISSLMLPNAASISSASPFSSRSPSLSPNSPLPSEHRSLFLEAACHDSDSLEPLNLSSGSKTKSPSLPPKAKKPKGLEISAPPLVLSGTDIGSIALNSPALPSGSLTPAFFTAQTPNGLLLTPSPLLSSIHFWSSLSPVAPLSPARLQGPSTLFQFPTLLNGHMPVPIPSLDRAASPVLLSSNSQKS
Summary of the method: as §1

Chain of ELF4 (Q99607 whole entry): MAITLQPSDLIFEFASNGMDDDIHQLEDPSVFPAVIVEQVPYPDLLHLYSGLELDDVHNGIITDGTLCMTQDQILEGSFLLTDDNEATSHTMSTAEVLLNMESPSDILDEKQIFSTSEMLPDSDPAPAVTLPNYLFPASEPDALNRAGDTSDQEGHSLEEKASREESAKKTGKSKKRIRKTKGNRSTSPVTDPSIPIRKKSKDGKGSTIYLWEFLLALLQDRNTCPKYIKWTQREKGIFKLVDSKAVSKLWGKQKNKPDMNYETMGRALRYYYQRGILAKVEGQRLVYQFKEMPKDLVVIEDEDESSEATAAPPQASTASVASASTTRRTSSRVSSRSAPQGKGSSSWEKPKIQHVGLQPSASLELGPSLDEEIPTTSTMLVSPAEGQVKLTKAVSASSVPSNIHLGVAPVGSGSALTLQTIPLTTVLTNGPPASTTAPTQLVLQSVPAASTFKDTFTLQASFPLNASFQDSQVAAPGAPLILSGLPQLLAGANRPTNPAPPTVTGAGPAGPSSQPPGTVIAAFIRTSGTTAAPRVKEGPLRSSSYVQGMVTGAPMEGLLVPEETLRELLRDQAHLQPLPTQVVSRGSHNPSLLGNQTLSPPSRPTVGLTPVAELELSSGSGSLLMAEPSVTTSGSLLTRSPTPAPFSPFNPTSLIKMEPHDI
Chain of ETV5 (P41161 whole entry): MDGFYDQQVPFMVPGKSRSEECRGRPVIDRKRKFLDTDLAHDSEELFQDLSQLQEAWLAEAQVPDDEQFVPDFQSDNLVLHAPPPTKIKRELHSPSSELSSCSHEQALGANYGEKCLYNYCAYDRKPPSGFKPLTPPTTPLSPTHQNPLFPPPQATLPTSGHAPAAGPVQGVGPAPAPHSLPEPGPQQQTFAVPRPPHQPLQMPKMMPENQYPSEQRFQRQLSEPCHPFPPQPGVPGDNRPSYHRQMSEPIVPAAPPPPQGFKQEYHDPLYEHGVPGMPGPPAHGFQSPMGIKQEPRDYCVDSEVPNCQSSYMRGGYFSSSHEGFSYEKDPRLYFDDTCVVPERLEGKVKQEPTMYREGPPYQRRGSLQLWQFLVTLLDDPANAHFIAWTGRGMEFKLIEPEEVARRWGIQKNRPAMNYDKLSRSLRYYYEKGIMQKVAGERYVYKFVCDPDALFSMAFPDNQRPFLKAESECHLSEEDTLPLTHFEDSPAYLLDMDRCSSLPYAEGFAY
Chain of ELF1 (P32519 whole entry): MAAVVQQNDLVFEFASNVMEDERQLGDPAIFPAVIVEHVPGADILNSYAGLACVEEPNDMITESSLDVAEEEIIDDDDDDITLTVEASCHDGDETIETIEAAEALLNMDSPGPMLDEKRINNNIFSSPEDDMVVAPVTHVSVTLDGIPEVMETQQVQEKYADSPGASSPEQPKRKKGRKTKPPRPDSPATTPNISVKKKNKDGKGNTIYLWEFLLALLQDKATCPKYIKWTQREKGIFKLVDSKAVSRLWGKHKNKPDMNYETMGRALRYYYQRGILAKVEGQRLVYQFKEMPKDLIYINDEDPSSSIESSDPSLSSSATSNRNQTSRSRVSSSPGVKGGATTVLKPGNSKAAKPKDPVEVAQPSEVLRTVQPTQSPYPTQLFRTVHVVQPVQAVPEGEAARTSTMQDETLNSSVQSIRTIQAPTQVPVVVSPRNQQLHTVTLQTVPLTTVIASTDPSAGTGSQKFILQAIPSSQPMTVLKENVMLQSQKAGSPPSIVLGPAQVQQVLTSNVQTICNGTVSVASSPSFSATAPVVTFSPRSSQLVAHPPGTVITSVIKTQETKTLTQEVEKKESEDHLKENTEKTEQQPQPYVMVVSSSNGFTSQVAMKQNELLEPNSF
Chain of SPIB (Q01892 whole entry): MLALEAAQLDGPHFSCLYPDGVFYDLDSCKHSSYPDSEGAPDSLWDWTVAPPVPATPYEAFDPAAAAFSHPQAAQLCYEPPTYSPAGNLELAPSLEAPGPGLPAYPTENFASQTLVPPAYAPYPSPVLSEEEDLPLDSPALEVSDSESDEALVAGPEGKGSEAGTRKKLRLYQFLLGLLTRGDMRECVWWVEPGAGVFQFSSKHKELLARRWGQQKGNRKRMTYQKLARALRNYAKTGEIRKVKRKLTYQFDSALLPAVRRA
Chain of ETV1 (P50549 whole entry): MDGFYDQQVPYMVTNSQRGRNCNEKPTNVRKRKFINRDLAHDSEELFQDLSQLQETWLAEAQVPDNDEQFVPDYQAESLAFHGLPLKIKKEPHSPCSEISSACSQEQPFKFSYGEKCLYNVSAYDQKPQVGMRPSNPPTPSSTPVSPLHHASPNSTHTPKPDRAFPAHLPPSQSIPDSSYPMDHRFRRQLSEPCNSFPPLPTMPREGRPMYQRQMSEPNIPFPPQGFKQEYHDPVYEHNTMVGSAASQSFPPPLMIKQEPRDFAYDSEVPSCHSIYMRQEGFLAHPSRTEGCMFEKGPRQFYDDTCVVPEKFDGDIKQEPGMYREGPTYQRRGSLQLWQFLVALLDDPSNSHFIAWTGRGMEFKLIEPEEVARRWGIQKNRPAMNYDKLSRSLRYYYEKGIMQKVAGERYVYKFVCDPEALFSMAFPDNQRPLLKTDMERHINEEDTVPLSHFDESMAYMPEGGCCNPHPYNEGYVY

Sequence	binding signal (FLI1)	binding signal (ELK1)	binding signal (GABPA)	binding signal (ELF1)	binding signal (EHF)	binding signal (SPI1)	binding signal (SPIB)	binding signal (FEV)	binding signal (ETV5)	binding signal (SPIC)	binding signal (ELF4)	binding signal (ELK4)	binding signal (ETV2)	binding signal (ELF3)	binding signal (ETV1)	binding signal (ERG)	binding signal (ELK3)
GTATGG	1.12 fold enrichment (6-mer frequency, TF over GST control)	1.04 fold enrichment (6-mer frequency, TF over GST control)	1.04 fold enrichment (6-mer frequency, TF over GST control)	1.08 fold enrichment (6-mer frequency, TF over GST control)	1.05 fold enrichment (6-mer frequency, TF over GST control)	1.06 fold enrichment (6-mer frequency, TF over GST control)	1.1 fold enrichment (6-mer frequency, TF over GST control)	1.01 fold enrichment (6-mer frequency, TF over GST control)	1.02 fold enrichment (6-mer frequency, TF over GST control)	1.08 fold enrichment (6-mer frequency, TF over GST control)	1.02 fold enrichment (6-mer frequency, TF over GST control)	1.01 fold enrichment (6-mer frequency, TF over GST control)	1.03 fold enrichment (6-mer frequency, TF over GST control)	1.04 fold enrichment (6-mer frequency, TF over GST control)	1.16 fold enrichment (6-mer frequency, TF over GST control)	–	–
ACACCA	1.01 fold enrichment (6-mer frequency, TF over GST control)	1.15 fold enrichment (6-mer frequency, TF over GST control)	–	1.05 fold enrichment (6-mer frequency, TF over GST control)	1.04 fold enrichment (6-mer frequency, TF over GST control)	–	–	1.03 fold enrichment (6-mer frequency, TF over GST control)	1.04 fold enrichment (6-mer frequency, TF over GST control)	1.13 fold enrichment (6-mer frequency, TF over GST control)	1.02 fold enrichment (6-mer frequency, TF over GST control)	1.08 fold enrichment (6-mer frequency, TF over GST control)	1.05 fold enrichment (6-mer frequency, TF over GST control)	1.01 fold enrichment (6-mer frequency, TF over GST control)	–	1.01 fold enrichment (6-mer frequency, TF over GST control)	–
TCACAG	1.09 fold enrichment (6-mer frequency, TF over GST control)	1.15 fold enrichment (6-mer frequency, TF over GST control)	1.1 fold enrichment (6-mer frequency, TF over GST control)	1.06 fold enrichment (6-mer frequency, TF over GST control)	1.02 fold enrichment (6-mer frequency, TF over GST control)	–	1.09 fold enrichment (6-mer frequency, TF over GST control)	1.09 fold enrichment (6-mer frequency, TF over GST control)	1.07 fold enrichment (6-mer frequency, TF over GST control)	1.04 fold enrichment (6-mer frequency, TF over GST control)	1.17 fold enrichment (6-mer frequency, TF over GST control)	1.04 fold enrichment (6-mer frequency, TF over GST control)	1.28 fold enrichment (6-mer frequency, TF over GST control)	1.13 fold enrichment (6-mer frequency, TF over GST control)	1.05 fold enrichment (6-mer frequency, TF over GST control)	–	1.01 fold enrichment (6-mer frequency, TF over GST control)

— paper PMC7862700, “An all-to-all approach to the identification of sequence-specific readers for epigenetic DNA modifications on cytosine”
